High-throughput results: PubChem BioAssay, several laboratories
A selection: hits, their analogues and other compounds. The true share with any hit is near 10%.
Lmaj promast: Leishmania major promastigote growth inhibition; AID 1063; inhibition, % at 10 µM; 200,000 compounds, 9% hits; Leishmania major promastigotes, resazurin fluorescence viability; in the data active means inhibition above about 50%;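 further: promastigotes grown with compound for 44 hours at 28 °C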
INS promoter inh: TRM-6 insulin promoter activity inhibition; TRM-6 cells (human fetal islet line), insulin promoter-eGFP reporter, imaging; reporter expression induced with tamoxifen; inhibition, % at 2 µM; 130,000 compounds, 0.9% hits; AID 1273;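 active means inhibition above the mean plus 3 SD, with well images judged a real hit on visual review, cut at about 60% in these data, passing the limit was not always enough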
PTEN del growth: suppresses growth of cells with PTEN deletion | HCT116 PTEN-null viability, CellTiter-Glo, 60 h; hits give low values | viability, % at 10 µM | 140,000 compounds, 1.2% hits | AID 827;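 active means viability at or below a set limit, 4 SD under the median of all tested compounds, cut at about 3.7% in these data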;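 further: PTEN knockout HCT116 line with beta catenin targeted HCT116 as companion control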
bCat KO growth: beta-catenin-lacking colon tumor cell growth suppression. HCT116 beta-catenin knockout viability, CellTiter-Glo, 60 h; hits give low values. viability, % at 10 µM. 140,000 compounds, 1.5% hits. AID 818;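 active means viability at or under a set limit, the compound median less 4 SD, cut at about 6% in these data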;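 further: 0% = Hyamine 1622 control at 20 µM and 100% = untreated cell control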
p97 inhibitor: human p97 ATPase inhibition; AID 1481; P55072; 220,000 compounds, 0.42% hits; inhibition, % at 8 µM; recombinant p97 ATPase, Kinase-Glo ATP luminescence, 3 h; in the data active means inhibition above about 15%;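 further: 0% = DMSO vehicle and 100% = wells lacking enzyme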
Target sequence (P55072 whole entry, looked up): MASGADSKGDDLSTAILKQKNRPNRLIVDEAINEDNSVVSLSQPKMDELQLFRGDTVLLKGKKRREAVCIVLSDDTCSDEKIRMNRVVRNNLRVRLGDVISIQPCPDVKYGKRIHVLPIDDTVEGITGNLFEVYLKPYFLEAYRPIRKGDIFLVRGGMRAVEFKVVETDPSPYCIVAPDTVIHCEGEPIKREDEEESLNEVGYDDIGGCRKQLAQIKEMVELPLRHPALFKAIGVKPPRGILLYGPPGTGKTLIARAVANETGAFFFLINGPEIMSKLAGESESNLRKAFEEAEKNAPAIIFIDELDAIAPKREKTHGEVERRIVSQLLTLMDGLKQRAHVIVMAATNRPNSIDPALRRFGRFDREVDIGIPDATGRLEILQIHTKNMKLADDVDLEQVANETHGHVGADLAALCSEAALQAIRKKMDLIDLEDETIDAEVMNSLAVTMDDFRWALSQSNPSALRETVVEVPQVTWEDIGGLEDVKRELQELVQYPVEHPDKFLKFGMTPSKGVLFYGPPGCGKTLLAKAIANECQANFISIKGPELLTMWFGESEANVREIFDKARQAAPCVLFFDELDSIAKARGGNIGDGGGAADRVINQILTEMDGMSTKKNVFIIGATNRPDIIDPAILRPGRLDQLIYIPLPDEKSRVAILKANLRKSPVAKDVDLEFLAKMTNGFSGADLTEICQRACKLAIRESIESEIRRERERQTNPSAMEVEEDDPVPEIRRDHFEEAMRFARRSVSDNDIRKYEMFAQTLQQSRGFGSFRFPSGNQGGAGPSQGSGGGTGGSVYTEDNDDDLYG
ROMK mod: modulators of human ROMK potassium channel; 130,000 compounds, 2% hits; B-score at 10 µM; Tet-inducible ROMK, thallium flux fluorescence; actives lie on both sides;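 active means signal ratio slope over the read window, or its plate-corrected B-score, at least 3 SD from the plate mean, either direction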;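 further: B-score of the F/F0 ratio slope over 7 to 12 s after thallium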
* marks the source's active call; other numbers are inactive results; · = not tested or not shown.

SMILES | Lmaj promast | INS promoter inh | PTEN del growth | bCat KO growth | p97 inhibitor | ROMK mod
N#CC1=C(N)Oc2cc(N)ccc2C1c1cccnc1 (centres undefined) | -7 | 50 | 59 | 57 | 7 | 0.37
O=C(CNC(=O)c1cccc(F)c1)N/N=C/c1cc(Br)ccc1OCc1ccccc1 | 51* | 26 | 18 | 26 | 5 | -1.5
N#Cc1cc2c(nc1Cl)CCC2 | · | · | · | · | 3 | ·
COc1cc(CN2CCC(C(=O)N3CCC(C)CC3)CC2)cc(Br)c1O | 82* | · | 106 | 76 | 0 | ·
O=C(O)/C=C/C(=O)N(CC1CCCO1)C1CC(=O)N(c2c(Cl)cccc2Cl)C1=O (centres undefined) | · | · | · | · | 7 | 0.015
COc1cc(C(=O)OC(C)C(=O)Nc2ccc3c(c2)OCO3)ccc1OCc1c(C)noc1C (centres undefined) | -1 | 0 | 80 | 86 | 0 | ·
CC(OC(=O)c1ccncc1)C(=O)Nc1cccc(Cl)c1 (centres undefined) | 3 | -7 | 99 | 95 | -2 | 0.7
CC1=CC(=O)C=C(C)C1=NOC(=O)c1cccc([N+](=O)[O-])c1 | 84* | 44 | 87 | 88 | -3 | -0.67
COc1ccc(S(=O)(=O)N2CCCCC2)cc1NC(=O)CSc1nccn1C | 99* | · | · | · | 5 | -0.78
O=C(N/N=C/c1ccc(N2CCOCC2)cc1)c1cccs1 | 0 | -10 | · | · | -4 | 0.031
CC1CN(CCOc2ccc([N+](=O)[O-])cc2)CC(C)O1 (centres undefined) | 85* | 5 | 98 | 96 | 8 | 0.97
O=C(/C=C/c1cccs1)NC(=S)Nc1ccccc1 | -3 | · | · | · | 2 | 1.1
COc1ccc(NC(=S)N/N=C/c2cccn2Cc2ccc(F)cc2Cl)cc1 | 19 | · | · | · | 7 | 1.3*
N#Cc1c(-c2ccco2)ccn(Cc2cccc(F)c2)c1=O | -5 | -11 | · | · | 2 | -0.058
CCOC(=O)C1=C(C)n2c(s/c(=C/c3cccc([N+](=O)[O-])c3)c2=O)=NC1c1ccc(O)c(OC)c1 (centres undefined) | 100* | 42 | 7 | 1.9* | -1 | -0.23
CCCn1nnc(NC(=S)NC(=O)c2cccs2)n1 | -10 | 45 | 98 | 101 | 4 | 0.069
CCCCn1ccnc1C(=O)c1cccc(S(=O)(=O)N2CC(C)CC(C)C2)c1 (centres undefined) | -1 | 26 | 74 | 67 | -5 | -1.8
O=[N+]([O-])c1nn(-c2ccc3c(c2)OCCO3)n(O)c1=NCCCO | 72* | 2 | 86 | 88 | 1 | ·
S=C(NCCc1ccccc1)Nc1cccc2cnccc12 | -7 | 73* | · | · | 3 | -1
Cc1ccc(CS(=O)(=O)Cc2ccc(C(=O)NCc3ccccn3)o2)cc1 | 2 | 11 | 98 | 94 | 0 | ·
Cc1ccc(/C=C/C(=O)NCc2ccco2)o1 | -6 | -48 | 81 | 92 | 9 | ·
O=[N+]([O-])c1ccc(OCCN2CCNCC2)cc1 | 99* | · | · | · | 0 | -0.0088
Cc1ccccc1C(=O)NC1CCN(CC(=O)Nc2ccc3c(c2)OCCO3)CC1 | 90* | · | · | · | 2 | -0.84
FC(F)Sc1ccc(NC(=S)NC(c2ccccc2)c2ccccc2)cc1 | 56* | 9 | · | · | 8 | 1
COc1ccc(CCN2C(=NC(=O)C(C)C)SC3CS(=O)(=O)CC32)cc1OC (centres undefined) | · | · | · | · | -1 | 0.56
SMILES | Lmaj promast | INS promoter inh | PTEN del growth | bCat KO growth | p97 inhibitor | ROMK mod
CC1CN(S(=O)(=O)c2ccc(C(=O)Nc3nnc(-c4ccccn4)o3)cc2)CC(C)O1 (centres undefined) | 0 | 10 | · | · | 0 | -0.72
Cn1c(=O)c2c(ncn2CC(=O)N/N=C/C(Br)=C/c2ccccc2)n(C)c1=O | 19 | -26 | 2.6* | 2.4* | 1 | ·
Cc1ccccc1Nc1nc(N)nc(COC(=O)c2ccc(S(=O)(=O)N(C)C)cc2)n1 | 67* | -20 | 101 | 98 | -2 | ·
CC(=O)N1c2ccccc2C(C)(C)C2CCC(C)CC21 (centres undefined) | 7 | -100 | 81 | 82 | 2 | -0.43
COc1cc(C)c(S(=O)(=O)N2CCN=C2c2ccccc2)cc1C | 94* | -26 | 94 | 82 | 5 | -1
CCOc1ccc(N(CC(=O)N2CCC(Cc3ccccc3)CC2)S(C)(=O)=O)cc1 | -3 | 11 | · | · | 2 | -0.24
CCCc1c(NC(=O)Nc2ccc(Cl)cc2Cl)cnn1-c1ccccc1 | · | · | · | · | 2 | ·
COCCNC(=O)/C(C#N)=C/c1ccc(OCc2ccc(F)cc2)cc1 | 16 | · | · | · | -2 | -0.8
CCN1CCN(C(=O)c2ccc(CN(c3ccccc3)S(=O)(=O)c3ccccc3)cc2)CC1 | 80* | -14 | 93 | 84 | 0 | ·
O=C(NCCCn1ccnc1)c1cc([N+](=O)[O-])cc([N+](=O)[O-])c1 | -2 | 73* | 98 | 96 | 0 | 0.56
O=C(N/N=C/c1ccc[nH]1)c1cc(-c2ccc(Cl)cc2)nc2ccccc12 | 90* | · | · | · | 7 | 0.1
Cc1cc(C(=O)NNC(=S)NC(C)c2ccccc2)c2ccccc2n1 (centres undefined) | -2 | · | 95 | 105 | 4 | ·
Cc1cc(C)c(NC(=S)NCCCSC2CCCCC2)c(C)c1 | 57* | 0 | · | · | -8 | -1.6
Cc1ccc(N=Cc2cccc(O)c2O)c(C)c1 | 10 | · | 2.0* | 1.9* | 10 | ·
O=C(Nc1nc2ccccc2n1CCOc1ccccc1)c1ccco1 | 62* | · | 15 | 16 | -2 | ·
COC(=O)C1=C(C)NC2=C(C(=O)CC(C)(C)C2)C1c1cn(Cc2ccc(Br)cc2)nc1-c1ccccc1 (centres undefined) | 99* | · | 47 | 40 | 7 | ·
CSc1ccc(OC2CCCCC2NS(=O)(=O)c2ccc(Cl)cc2)cc1 (centres undefined) | 96* | 100* | 88 | 80 | -2 | ·
Cc1csc(NC(=O)c2cncc(Br)c2)n1 | 3 | · | · | · | 2 | 1
CC(NC(=O)/C(=C/c1ccc(OC(F)F)cc1)c1ccccc1)c1ccccc1 (centres undefined) | 78* | · | 71 | 78 | -1 | ·
CCOc1ccc(NC(=O)CC2C(=O)N(c3ccccc3)C(=S)N2Cc2ccccn2)cc1 (centres undefined) | 9 | -58 | 82 | 76 | 0 | ·
COc1ccc(-c2nc(N)ncc2-c2csc(C)n2)c(O)c1OC | 0 | -31 | · | · | -1 | 1.3
COCCNC(=S)N1CCC(NC(=O)c2ccco2)CC1 | 10 | · | · | · | 1 | 0.26
Cc1cc(Oc2nc3c(C)cccn3c(=O)c2/C=C(\C#N)S(=O)(=O)c2ccccc2)ccc1Cl | 54* | · | 2.3* | 1.6* | 3 | ·
Cc1nn2cc(-c3ccc(Cl)cc3)cnc2c1Cl | 1 | 38 | · | · | 5 | 0.82
CCS(=O)(=O)N1Cc2ccccc2CC1C(=O)Nc1nc2c(C)cccc2s1 (centres undefined) | 55* | -32 | 70 | 73 | -2 | -0.31
Cc1cc(C)c(C)c(S(=O)(=O)N2CCN(CC(=O)Nc3sccc3C#N)CC2)c1C | 57* | -48 | 73 | 66 | -6 | 0.11
OCC1(Cc2cccc(C(F)(F)F)c2)CCN(Cc2cc3ccccc3o2)CC1 | 84* | 13 | · | · | -1 | 0.047
